# Molecular target: Solute carrier family 2, facilitated glucose transporter member 1 (Homo sapiens) (UniProt P11166)
# Experiment: ST_JUDE_LEISH: Cytotoxicity at 2uM final concentration against transgenic Leishmania Mexicana promastigotes LmGLUT1 that are glucose transport deficient and complemented with the human glucose transporter GLUT1. Activity is measured by DNA content using SYBR green in vitro
# Type: functional
# Solute carrier family 2, facilitated glucose transporter member 1 (Homo sapiens), sequence (P11166 whole entry): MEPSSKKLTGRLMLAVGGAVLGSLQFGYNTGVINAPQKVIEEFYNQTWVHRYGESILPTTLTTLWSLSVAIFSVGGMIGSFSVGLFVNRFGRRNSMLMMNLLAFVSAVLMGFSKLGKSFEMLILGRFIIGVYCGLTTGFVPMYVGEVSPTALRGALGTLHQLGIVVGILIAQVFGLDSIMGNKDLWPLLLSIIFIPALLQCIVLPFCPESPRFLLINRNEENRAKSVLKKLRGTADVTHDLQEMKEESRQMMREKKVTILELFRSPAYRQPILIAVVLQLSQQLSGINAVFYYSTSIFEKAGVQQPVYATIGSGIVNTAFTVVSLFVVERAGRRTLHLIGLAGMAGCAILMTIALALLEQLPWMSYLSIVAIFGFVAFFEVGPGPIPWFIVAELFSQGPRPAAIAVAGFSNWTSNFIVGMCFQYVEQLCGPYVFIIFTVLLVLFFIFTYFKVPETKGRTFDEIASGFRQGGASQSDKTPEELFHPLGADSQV
row,Structure (SMILES),inhibition
1,CCCc1cc(N2CCC(N(CC)CC)C2)nc(Nc2ccc(OC)cc2)n1 (stereo not given),3.16%
2,COCCN1CCN(Cc2ccc(-c3ccc(-c4nc5cc(F)ccc5[nH]4)cc3)cc2)CC1,6.74%
3,Nc1c2c(nc3ccc(Oc4ccc(Br)cc4Br)cc13)CCCC2,81.2%
4,O=C(Nc1ccc(-c2nc3ccccc3[nH]2)cc1)c1ccc(Cl)s1,3.19%
5,CCc1cn(CCc2ccccc2)c2ccc(C(=O)N[C@@H](Cc3ccccc3)[C@H](O)CNC(C)(C)CCCC(C)C)cc12,-1.76%
6,O=C(NCC1CC1)C1CCN(C(c2ccccc2)c2cc(F)cc(F)c2)CC1 (stereo not given),3.61%
7,COc1cc2nc(N3CCC(CNC(=O)c4ccc(-c5ccc(Cl)cc5)cc4)CC3)nc(N)c2cc1OC,9.23%
8,Cc1ccccc1C1CCN(C2CCC(NC(=O)c3cc(-c4ccccc4)oc3C)CC2)CC1 (stereo not given),-1.06%
9,O=C(Nc1ccc(Cn2ncc(N3CCCNCC3)c(Cl)c2=O)cc1)Nc1ccc(C(F)(F)F)cc1,3.47%
10,Cc1cc(N[C@@H](Cc2ccccc2)C(=O)Nc2ccccc2)nc(NCCc2ccccc2)n1,3.8%
11,Nc1nccc2ccc(-c3ccc(Oc4ccccc4)cc3)cc12,14.9%
12,Cc1cccc(C(=O)Nc2ccc(N3CCCN(Cc4cccc(O)c4)CC3)cc2)c1,5.01%
13,O=C(Nc1ccc(-c2cccc(-c3nc4cc(F)ccc4[nH]3)c2)cc1)c1cnn2cccnc12,2.14%
14,COc1ccc(OC)c(NC(=O)CSc2nc(-c3ccccc3Cl)ns2)c1,0.9%
15,Cc1cc(-c2nc3cc(C(=N)N)ccc3[nH]2)c(C)cc1-c1nc2cc(C(=N)N)ccc2[nH]1,4.57%
16,O=C(Cn1c(CCc2cccc(F)c2F)nc(=O)c2ccccc21)N(Cc1ccc(-c2ccc(C(F)(F)F)cc2)cc1)C1CCN(C2CCSCC2)CC1,1.28%
17,Cc1[nH]c(C)c(-c2ccc(-c3ccc(C(F)(F)F)cc3C(F)(F)F)nc2)c(=O)c1Br,-0.49%
18,Oc1ccc2ccccc2c1CNC1CCCCCC1,0.85%
19,CCCCOC(=O)c1ccc(NC(=O)Nc2ccc(Cn3ncc(N4CCCNCC4)c(Cl)c3=O)cc2)cc1,9.01%
20,CC(C)Nc1nc(NC2CCCCC2)nc(N2CCCCCCC2)n1,19.3%

row,Structure (SMILES),inhibition
1,Cc1cccc(C)c1CNc1ccnc2cc(Br)ccc12,9.73%
2,CCNc1cc(C(=O)N[C@@H](Cc2ccccc2)[C@H](O)CNCc2cccc(OC)c2)c(OC)c(N2CCCCS2(=O)=O)c1,1.6%
3,CCNC(=O)N1CCN(c2nc(-c3ccccc3)nc(COC)c2Cc2ccc(C)cc2)CC1,4.13%
4,CCNc1cc(C(=O)N[C@@H](Cc2ccccc2)[C@H](O)CNC2CCCC2)cc(N2CCCC2=O)c1,3.87%
5,Cc1nc(O)c2c(ccc3ccc(CN(C)c4ccc(C(=O)N[C@@H](CCC(=O)O)C(=O)O)cc4)cc32)n1,-1.5%
6,N#Cc1ccc2c(c1)CN(CCCCNC(=O)c1ccc(-c3ccccc3)cc1)CC2,3.14%
7,O=C(/C=C/c1ccc(Cl)c(Cl)c1)N1CCC(C(O)CN2CCC(c3c[nH]c4ccccc34)CC2)CC1 (stereo not given),2.18%
8,O=C(Nc1ccc(Br)c(Cl)c1)c1cc([N+](=O)[O-])cc2cn[nH]c12,-0.11%
9,Cn1ncc2c3c(CCN4CCC(NCc5cc6c(cn5)OCCO6)CC4)c(Cl)cnc3ccc21,1.09%
10,CC1CCN(c2nc(C(=O)Nc3cccc4c3CCCC4)c(C(C)C)s2)CC1,3.26%
11,O=C(NCCc1ccccc1F)c1ccc(N2CCN(c3ccncc3)CC2)cn1,10.3%
12,Cc1cccc2nc(-c3ccc(-c4ccc(CNCc5cccc(N)c5)cc4)cc3)[nH]c12,24.1%
13,Cc1cc(C2CCN(CCCCNC(=O)c3ccc(-c4ccc(C(F)(F)F)cc4)cc3)CC2)c(C)cc1OCCOC1CCCCO1 (stereo not given),1.45%
14,Cc1ccccc1CNc1noc(-c2sccc2Br)n1,-2.66%
15,Cc1cc(NC(=O)c2coc3cc(F)c(N4CC(C)N(C)C(C)C4)cc23)cnc1-c1ccc(C#N)cc1 (stereo not given),0.22%
16,CCN(CC)CCNC(=O)c1ccc(NC(=O)c2oc3c(Cl)cccc3c2C)cc1,12.1%
17,Cn1cnc(-c2ccc3c(c2)CCN(CCC2CCC(NC(=O)/C=C/c4ccc(F)cc4)CC2)CC3)c1 (stereo not given),54.7%
18,O=C(/C=C/c1ccc(Cl)c(Cl)c1)NCCCCCN1CCC(C(=O)Nc2ccc(F)c(Cl)c2)CC1,4.66%
19,Nn1c(=O)oc2ccc(Cl)cc2c1=O,4.15%
20,COc1ccc(CN(C)CCCc2ccc(NC(=O)Cc3ccc4nc(-c5ccccc5)ccc4c3)cc2)cc1OC,19.3%

# Source: ChEMBL document CHEMBL3433997, “St. Jude Leishmania screening dataset” (2016)
